Screens deposited in PubChem by National Center for Advancing Translational Sciences (NCATS).
In the library only some 21% were active in any assay of this set; here they are far more common.
NS1 function inh – qHTS Assay for Inhibitors of Influenza NS1 Protein Function | AID 2326, 2010 | 270,000 tested, 0.4% active | Potency, µM (titrated, usually from 46.1 µM); calls by dose curve; further: actives are rising curves; nearly all actives have a fitted effect of over 50% in size
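Compounds were scored for reversing the slow growth caused by influenza A NS1 in S. cerevisiae, measured by optical density at 600 nm. Assay medium contained 2% galactose at pH 6.0; NS1-free yeast of the same strain were the positive control.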
CHX counter – Cycloheximide Counterscreen for Small Molecule Inhibitors of Shiga Toxin. AID 2314, 2010. cell reporter, cycloheximide protein synthesis inhibition counterscreen. max response, %. 300,000 tested, 12% active; in the data active means max response mostly above about 13%, no sharp cut-off; inactive means mostly below about 14%; further: read at 38.3 µM for the half of the compounds with a filed dose
Sm TGR block – qHTS Assay for the Inhibitors of Schistosoma Mansoni Peroxiredoxins. purified TGR, DTNB reduction, TNB absorbance 405 nm. 360,000 tested, 3% active. Schistosoma mansoni thioredoxin glutathione reductase (TGR), Q962Y6. Potency, µM (series often up to 114 µM), most hits filed as inhibitors; further: nearly all actives have a fitted effect of over 60% in size
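Kinetic colorimetric format: TGR-catalysed, NADPH-driven DTNB reduction monitored via TNB absorbance. Enzyme dispensed at 20 nM; compound exposure 15 min at room temperature before reaction start.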
Pf growth 96h – Primary qHTS for delayed death inhibitors of the malarial parasite plastid, 96 hour incubation; P. falciparum luciferase reporter growth, 96 h; Potency, µM (series often up to 28.7 µM), usual class: inhibitors; 320,000 tested, 6.9% active; AID 504834, 2011
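Luminescence readout: decreased luciferase signal marks inhibited growth of reporter-expressing P. falciparum in infected red cells (2% hematocrit, 0.05% parasitemia final), exposed to compound two generations (96 h, 37 C, 5% CO2).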
Pf growth 48h – Primary qHTS for delayed death inhibitors of the malarial parasite plastid, 48 hour incubation; P. falciparum luciferase growth in erythrocytes, 48 h; Potency, µM (top dose mostly 28.7 µM), most hits filed as inhibitors; 310,000 tested, 5.9% active; AID 504832, 2011
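Read-out is firefly luciferase luminescence from an integrated reporter in P. falciparum, so falling signal marks reduced parasite growth. Infected erythrocytes were at 2% hematocrit and 0.1% parasitemia (final) in Albumax-supplemented RPMI 1640.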
Shiga inhibitor – A qHTS for Small Molecule Inhibitors of Shiga Toxin. Vero cells, Shiga toxin protein synthesis inhibition reporter. inhibition, % at 38.7 µM. 290,000 tested, 9.2% active. AID 2315, 2010; in the data active means inhibition mostly above about 28%, no sharp cut-off; inactive means mostly below about 43%
Of the large screens only hits and unclear results are named; the others gave an inactive call. Unless noted, the call rests on the fitted dose curve; in most records, active means well fitted curve in the direction sought with a large enough effect; inconclusive means small, poorly fitted or top-dose-only effect, or another doubt; inactive means no such curve, though single readings can be large; an effect the other way counts as inactive or inconclusive.

O=C(NC1CCCCC1)C(c1ccc2ncccc2c1)N(Cc1ccco1)C(=O)c1ccc2c(c1)OCCO2 (centres undefined)	Pf growth 96h 2.6µM, Pf growth 48h 5.2µM
CCOc1ccccc1CN1CCNC(=O)C1CC(=O)NCc1cc(C)n(C)n1 (centres undefined)	Sm TGR block inconclusive, Pf growth 96h 2.08µM
Cc1ccc(-c2csc(NC(=S)NC(=O)/C=C/c3ccco3)n2)cc1	none
O=C(CSc1ncnc2c1cnn2-c1ccccc1Cl)N1CCN(C(=O)c2ccco2)CC1	Pf growth 96h 7.38µM
COc1ccc2c3c(cccc13)C(=O)CC2	none
CCCOC(=O)c1ccc(NC(=O)C2CC(=O)N(c3ccc(C)cc3)C2)cc1 (centres undefined)	none (no result: NS1 function inh, CHX counter, Pf growth 96h, Pf growth 48h, Shiga inhibitor)
Cc1cccn2c(=O)c3cc(C#N)c(=O)n(-c4nnc(SCc5ccc(F)cc5)s4)c3nc12	none (no result: NS1 function inh, CHX counter, Pf growth 96h, Pf growth 48h, Shiga inhibitor)
CCC(=O)N(CCC1(C(C)C)CCOC(C)(C)C1)C(C)c1cccs1 (centres undefined)	Pf growth 96h inconclusive, Pf growth 48h inconclusive
Cc1ccnn1CC(=O)N/N=C/c1ccc2c(c1)OCO2	CHX counter 17.9
Fc1cc(F)cc(NC(=S)N2CCC(c3ccccc3)C2)c1 (centres undefined)	CHX counter 41, Shiga inhibitor 138 (no result: NS1 function inh)
COc1ccc(-c2csc(C3=C(O)CN(Cc4ccc(Cl)cc4)C3=N)n2)cc1OC	Pf growth 48h inconclusive (no result: Pf growth 96h)
N#Cc1ccc(Oc2ccc(-c3nc4ccccc4nc3-c3ccccc3)cc2)cc1C#N	Pf growth 96h 3.7µM
CCN1CCc2c(sc(NC(=O)Nc3ccc(Cl)c(Cl)c3)c2C(N)=O)C1	Pf growth 48h 12µM
CCc1ccc(-n2nc3cc(C)c(N)cc3n2)cc1	NS1 function inh inconclusive, CHX counter 57, Pf growth 96h 13µM, Shiga inhibitor 142
N#Cc1ccc(C(c2nnnn2C2CCCC2)N2CCC(Cc3ccccc3)CC2)cc1 (centres undefined)	Pf growth 48h 4.65µM
COc1ccc(/C=C/C(=O)Nc2nc3n(n2)C(c2ccccc2)C=C(c2ccccc2)N3)cc1 (centres undefined)	none (no result: NS1 function inh, CHX counter, Pf growth 96h, Pf growth 48h, Shiga inhibitor)
CCN(CC)C(=O)OCCc1cc2ccccc2c(=O)o1	Sm TGR block 3.16µM, Pf growth 96h inconclusive (no result: NS1 function inh, CHX counter, Shiga inhibitor)
O=C(NCc1ccc2c(c1)CCN2C(=O)c1ccccc1)c1cc2ccccc2[nH]1	none (no result: NS1 function inh, CHX counter, Pf growth 96h, Pf growth 48h, Shiga inhibitor)
COc1cc2c(cc1OC)C(COc1ccccc1OC)N(C(=O)CC(C)C)CC2 (centres undefined)	none (no result: NS1 function inh, CHX counter, Pf growth 96h, Pf growth 48h, Shiga inhibitor)
OCCN1CCN(CC(O)COCCOc2ccc(Br)cc2)CC1 (centres undefined)	none
CCOC(=O)C(C(=O)Nc1ccccn1)C1CCCCC1 (centres undefined)	Pf growth 96h 9.3µM
CN1C(=O)C2(c3ccccc31)C1CCCC=C1C(C#N)=C(N)C2(C#N)C#N (centres undefined)	Sm TGR block 20µM
OCCN1CN=C(Nc2nc3ccccc3o2)NC1	NS1 function inh inconclusive
COc1cccc(-n2nc(-c3ccnn3-c3ccc(F)cc3)c(=O)n(C)c2=O)c1	Pf growth 96h 11.7µM (no result: Pf growth 48h)
O=C1Nc2ccccc2/C1=N\N=C\c1ccc(O)c(O)c1	none
O=C(NCc1cccnc1)Nc1ccc(Cl)c(Cl)c1	CHX counter 26, Shiga inhibitor 59
CO/N=C/C(c1ncc(C(F)(F)F)cc1Cl)S(=O)(=O)c1ccccc1 (centres undefined)	Pf growth 96h 9.3µM, Pf growth 48h 10µM
CCn1ncc(/C=C/C(=O)c2ccccc2)c1C	CHX counter 45, Shiga inhibitor active
CCc1ccc(NC(=O)Nc2ccsc2C(=O)OC)cc1	CHX counter 36.1, Shiga inhibitor 42.1
COc1cc(/C=C2\C(=O)ON=C2c2ccccc2)cc(OC)c1OC	Sm TGR block 8.91µM, Pf growth 96h inconclusive
c1ccc(-c2cc3nccc(-c4ccccn4)n3n2)cc1	CHX counter 44.6, Shiga inhibitor 94.0
CN(/N=C/c1cc(Br)cc(Br)c1O)c1cccc(C(F)(F)F)n1	Pf growth 96h inconclusive, Pf growth 48h 4.1µM
COc1cc(NC(=O)c2ccc(C)c(Cl)c2)ccc1NC(=O)c1cc2ccccc2o1	none (no result: NS1 function inh, CHX counter, Pf growth 96h, Pf growth 48h, Shiga inhibitor)
CCCCOc1ccc(N(CC(=O)NC2CCCCC2)C(=O)CCC(=O)Nc2ccccn2)cc1	Pf growth 96h inconclusive, Pf growth 48h 12µM
Cc1cccc(NC(=O)c2ccc(-c3ccccc3[N+](=O)[O-])o2)c1	CHX counter 31, Sm TGR block 3.5µM, Shiga inhibitor 61
CCc1nnc2c3ccccc3nc(Nc3cc(C)cc(C)c3)n12	none (no result: NS1 function inh, CHX counter, Pf growth 96h, Pf growth 48h, Shiga inhibitor)
CCOc1ccc(NS(=O)(=O)c2ccc(NC(=S)NC(=O)C(C)C)cc2)cc1	none (no result: Pf growth 96h)
O=C(CSc1ccccc1)NNC(=O)c1ccncc1	none (no result: NS1 function inh, CHX counter, Shiga inhibitor)
S=C(Nc1ccccc1Cl)N1CCCCCC1	none (no result: NS1 function inh)
CC(C)CC(C)c1cc(N)nc2nc3ccccc3n12 (centres undefined)	Pf growth 96h 12µM, Pf growth 48h 10µM (no result: NS1 function inh)
COc1ccccc1NC(=O)C(Cc1ccccc1)NS(=O)(=O)c1ccc2c(c1)CCN2C(C)=O (centres undefined)	none (no result: NS1 function inh, CHX counter, Pf growth 96h, Pf growth 48h, Shiga inhibitor)
COCCC(=O)N1CCCC(C(=O)c2ccc(Oc3ccccc3)cc2)C1 (centres undefined)	Pf growth 96h inconclusive
Cc1cc(C(=O)CSc2nnc(C3COc4ccccc4O3)n2C)c(C)n1-c1ccc(F)cc1 (centres undefined)	Pf growth 96h inconclusive
OCCC1CN(Cc2cn[nH]c2C2CCCCC2)CCN1C1CCCC1 (centres undefined)	none
O=C(c1ccc(COc2ccccc2Br)cc1)N1CCCCC1	CHX counter 34.4, Shiga inhibitor 49.5 (no result: Pf growth 48h)
CCc1ccc(N2CC(C(=O)NC3CCCCC3C)CC2=O)cc1 (centres undefined)	none
CCOC(=O)c1c(-c2ccccc2)csc1NC(=S)N(CC)CC	Pf growth 96h 5.2µM, Pf growth 48h 12µM
O=C(O)CCn1c(-c2ccccc2)cc2ccccc21	Pf growth 96h inconclusive
CCOC(=O)C1=C(O)/C(=C\c2ccc(CNC(=O)C(=O)Nc3ccc(C)c(C)c3)o2)N=C1C	Sm TGR block 40µM (no result: Pf growth 48h)
CC(C)CNC(=O)CSc1nc(-c2cccs2)cc(C(F)(F)F)n1	Pf growth 48h inconclusive
O=C(NC1CCCCC1)C1CC(=O)N(c2ccccc2)C1 (centres undefined)	Pf growth 96h 3.29µM
C=CCn1c(SCC(=O)NC(=O)NCCC)nnc1C1CCCCC1	Pf growth 96h inconclusive, Pf growth 48h inconclusive
